# Experimental data published in ChEMBL document CHEMBL1157539, “Thousands of chemical starting points for antimalarial lead identification” (Nature, 2010).
# Tested on: Plasmodium falciparum
# Test: GSK_TCMDC: Inhibition of Plasmodium falciparum Dd2 in whole red blood cells, using parasite LDH activity as an index of growth. Test compounds present at 2uM
# Assay type: functional
row,Structure (SMILES),Inhibition [%]
1,Cc1ccccc1C1CCN(C2CCC(NC(=O)c3ccc(-c4ccccc4)s3)CC2)CC1 (stereo not given),84
2,CCOc1ncccc1CN1CCC(N2CCc3cc(NC(=O)c4ccco4)ccc32)C1 (stereo not given),94
3,Cc1cccc2nc(-c3ccc(-c4cccc(NC(=O)Nc5ccccc5)c4)cc3)[nH]c12,14
4,COc1cc(C)nc2ccc(NC(=O)c3cc([N+](=O)[O-])cc([N+](=O)[O-])c3)cc12.Cl,94
5,COc1ccc(CCNCCCCCNCCCc2ccc(Cl)cc2)cc1OC.Cl,2
6,Cc1ccccc1OCCCN1CCN(CC(c2ccc(F)cc2)N2CCN(C(C)C)CC2)CC1.Cl (stereo not given),64
7,CCc1ccnc2c(N3CCCC3=O)cc(C(=O)N[C@@H](Cc3ccccc3)[C@H](O)CNC3CCOCC3)cc12.O=CO,98
8,CCc1ccc(NC(=O)N(CCCN2CCN(C)CC2)Cc2csc(-c3ccc(CNCc4ccccc4)cc3)n2)cc1.O=C(O)C(F)(F)F,80
9,O=C1OC2(CN1CC1CCN(Cc3ccc(O)c(Cl)c3)CC1)c1ccccc1-c1ccccc12,96
10,O=C(NCCCCCN1CCC(c2c[nH]c3ccccc23)C1)Nc1ccc(Cl)c(Cl)c1 (stereo not given),19
11,CCN(CCCN1CCCCC1)c1cc(C)nc(Nc2cc(Cl)ccc2C)n1.O=C(O)C(F)(F)F,37
12,O=C(Nc1cccc(Cl)c1Cl)Nc1ccnc2ccccc12,47
13,O=C(O)C(F)(F)F.c1cc(-c2ccc(CNCCCn3ccnc3)cc2)cc(-c2nc3ccccc3[nH]2)c1,100
14,N#Cc1cnc2cc(-c3cnc(CNCCN4CCOCC4)s3)ccc2c1Nc1ccc(Oc2ccccc2)cc1,83
15,Cc1cccc2nc(-c3ccc(-c4ccc(CNCCCN5CCCC5=O)cc4)s3)[nH]c12.O=C(O)C(F)(F)F,43
16,CN(C)CCC=C1c2ccccc2Sc2c(O)cc(Cl)cc21.O=C(O)/C=C\C(=O)O,80
17,O=C(Nc1ccc(-c2nc3ccccc3[nH]2)cc1)c1cnc(Cl)c(Cl)c1,95
18,Cc1cc(-c2nc3ccc(N4CCN(C)CC4)cc3[nH]2)nn1Cc1cc(Cl)ccc1OCC(C)C.Cl,67
19,CCCCCN1CCCN(Cc2cccc(NC(=O)c3ccc(Cl)c(Cl)c3)c2)CC1.O=C(O)C(F)(F)F,28
20,C=CCOc1ccc(C(=O)Nc2nonc2-c2ccc(OC)c(OC)c2)cc1,91
21,C=CCCCNCC(NCCCNc1cc(=O)c2ccccc2[nH]1)c1cc(Br)cc(Br)c1 (stereo not given),19
22,COc1cccc(C(=O)N2CCN(Cc3cccc(NC(=O)c4cccs4)c3)CC2)c1.O=C(O)C(F)(F)F,95
23,CN1CCN(c2ccnc3ccc(NC(=O)Cc4ccc(-c5ccncc5)c5ccccc45)cc23)CC1,100
24,O=C(Nc1ccc2c(c1)CCC2)c1cnc(N2CCN(c3ccncc3)CC2)c(Cl)c1.O=C(O)C(F)(F)F,48
25,COc1cccc(C(=O)N2CCOC(CCN3CCC(c4ccccc4)CC3)(c3ccc(Cl)c(Cl)c3)C2)c1 (stereo not given),63
26,O=C(Nc1ccc(-c2nc3ccccc3[nH]2)cc1)C1CCCN(C2CCC2)C1 (stereo not given),5

# Tested on: HepG2
# Test: GSK_TCMDC: Percent inhibition of human HepG2 cell line. Test compounds present at 10uM.
# Assay type: functional
row,Structure (SMILES),Inhibition [%]
1,COC(=O)CCCCOc1cc(Cc2cnc(N)nc2N)cc(OC)c1OC,0
2,c1ccc2c3c(ccc2c1)Sc1c(ccc2ccccc12)N3,0
3,CN1CCN(c2ccnc3ccc(NC(=O)Cc4ccc5ccccc5c4)cc23)CC1,6
4,c1cc2[nH]c(CCCc3nc4cc(C5=N[C@H]6CCCC[C@H]6N5)ccc4[nH]3)nc2cc1C1=N[C@@H]2CCCC[C@@H]2N1,10
5,Cc1ccc(O)cc1Nc1ccnc2cc(-c3ccc(CN4CCCCC4)o3)ccc12,16
6,O=C(Nc1ccc(OC2CCN(Cc3ccc(F)cc3)C2)cc1)c1cccs1.O=C(O)C(F)(F)F (stereo not given),2
7,COc1ccc2nccc(N3CCN(CCNCc4ccc5c(n4)NC(=O)CO5)CC3)c2c1.Cl,18
8,Cc1noc(C)c1-c1ccc2c(Nc3ccccc3C(C)(C)C)c(C(=O)NCc3ccccc3)cnc2c1.Cl,20
9,CCN1C(=O)C(CC(=O)Nc2cccc(Cl)c2)N(Cc2ccc(OC)c(OC)c2)C1=S (stereo not given),13
10,CN1CCCC(CN2CCN(Cc3ccc(-c4ccc(-c5nc6ccccc6[nH]5)cc4)cc3)CC2)C1.O=C(O)C(F)(F)F (stereo not given),69
11,CCC(CC)(Cc1ccccc1)NC(=O)[C@H](Cc1ccc(OC)c(OC)c1)Nc1ccc(C#N)c2ccccc12.O=C(O)C(F)(F)F,16
12,CNS(=O)(=O)c1ccc(NC(=O)c2cc(-c3cccnc3)nc3ccc(Br)cc23)cc1,9
13,N#Cc1ccc(-n2cc(C(=O)Nc3ccc4c(c3)CCN(C3CCC3)CC4)c(C(F)(F)F)n2)cc1.O=C(O)C(F)(F)F,37
14,Cc1ccccc1C1CCN(C2CCC(NC(=O)c3ccc(-c4ccccc4)s3)CC2)CC1 (stereo not given),26
15,CCOc1ncccc1CN1CCC(N2CCc3cc(NC(=O)c4ccco4)ccc32)C1 (stereo not given),3
16,Cc1cccc2nc(-c3ccc(-c4cccc(NC(=O)Nc5ccccc5)c4)cc3)[nH]c12,18
17,COc1cc(C)nc2ccc(NC(=O)c3cc([N+](=O)[O-])cc([N+](=O)[O-])c3)cc12.Cl,0
18,COc1ccc(CCNCCCCCNCCCc2ccc(Cl)cc2)cc1OC.Cl,24
19,Cc1ccccc1OCCCN1CCN(CC(c2ccc(F)cc2)N2CCN(C(C)C)CC2)CC1.Cl (stereo not given),20
20,CCc1ccnc2c(N3CCCC3=O)cc(C(=O)N[C@@H](Cc3ccccc3)[C@H](O)CNC3CCOCC3)cc12.O=CO,2

row,Structure (SMILES),Inhibition [%]
1,CCc1ccc(NC(=O)N(CCCN2CCN(C)CC2)Cc2csc(-c3ccc(CNCc4ccccc4)cc3)n2)cc1.O=C(O)C(F)(F)F,17
2,O=C1OC2(CN1CC1CCN(Cc3ccc(O)c(Cl)c3)CC1)c1ccccc1-c1ccccc12,32
3,O=C(NCCCCCN1CCC(c2c[nH]c3ccccc23)C1)Nc1ccc(Cl)c(Cl)c1 (stereo not given),28
4,CCN(CCCN1CCCCC1)c1cc(C)nc(Nc2cc(Cl)ccc2C)n1.O=C(O)C(F)(F)F,36
5,O=C(Nc1cccc(Cl)c1Cl)Nc1ccnc2ccccc12,31
6,O=C(O)C(F)(F)F.c1cc(-c2ccc(CNCCCn3ccnc3)cc2)cc(-c2nc3ccccc3[nH]2)c1,17
7,N#Cc1cnc2cc(-c3cnc(CNCCN4CCOCC4)s3)ccc2c1Nc1ccc(Oc2ccccc2)cc1,30
8,Cc1cccc2nc(-c3ccc(-c4ccc(CNCCCN5CCCC5=O)cc4)s3)[nH]c12.O=C(O)C(F)(F)F,17
9,CN(C)CCC=C1c2ccccc2Sc2c(O)cc(Cl)cc21.O=C(O)/C=C\C(=O)O,8
10,O=C(Nc1ccc(-c2nc3ccccc3[nH]2)cc1)c1cnc(Cl)c(Cl)c1,11
11,Cc1cc(-c2nc3ccc(N4CCN(C)CC4)cc3[nH]2)nn1Cc1cc(Cl)ccc1OCC(C)C.Cl,41
12,CCCCCN1CCCN(Cc2cccc(NC(=O)c3ccc(Cl)c(Cl)c3)c2)CC1.O=C(O)C(F)(F)F,30
13,C=CCOc1ccc(C(=O)Nc2nonc2-c2ccc(OC)c(OC)c2)cc1,2
14,C=CCCCNCC(NCCCNc1cc(=O)c2ccccc2[nH]1)c1cc(Br)cc(Br)c1 (stereo not given),0
15,COc1cccc(C(=O)N2CCN(Cc3cccc(NC(=O)c4cccs4)c3)CC2)c1.O=C(O)C(F)(F)F,6
16,CN1CCN(c2ccnc3ccc(NC(=O)Cc4ccc(-c5ccncc5)c5ccccc45)cc23)CC1,32
17,O=C(Nc1ccc2c(c1)CCC2)c1cnc(N2CCN(c3ccncc3)CC2)c(Cl)c1.O=C(O)C(F)(F)F,33
18,COc1cccc(C(=O)N2CCOC(CCN3CCC(c4ccccc4)CC3)(c3ccc(Cl)c(Cl)c3)C2)c1 (stereo not given),38
19,O=C(Nc1ccc(-c2nc3ccccc3[nH]2)cc1)C1CCCN(C2CCC2)C1 (stereo not given),0
